Compounds with a hit are over-represented: about 4% of the library has one in this group of screens.
GDH-TPI counter – GDH-TPI coupled enzyme inhibition counter-screen. GDH-TPI coupled enzyme counterscreen, NADH absorbance. inhibition, % at 4.8 µM. 360,000 tested, 1.2% active. AID 588335; in the data active means inhibition above about 30%;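 further: 0% = DMSO wells and 100% = wells lacking the enzyme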
FBA Mtb inh – inhibits M. tuberculosis FBA enzyme | purified M. tuberculosis FBA, fluorescence read-out | inhibition, % at 1 µM | 360,000 tested, 2.3% active | AID 588726; in the data active means inhibition above about 27%;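 further: 0% = vehicle and 100% = reference inhibitor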
Target sequence (P9WQA3 whole entry, looked up): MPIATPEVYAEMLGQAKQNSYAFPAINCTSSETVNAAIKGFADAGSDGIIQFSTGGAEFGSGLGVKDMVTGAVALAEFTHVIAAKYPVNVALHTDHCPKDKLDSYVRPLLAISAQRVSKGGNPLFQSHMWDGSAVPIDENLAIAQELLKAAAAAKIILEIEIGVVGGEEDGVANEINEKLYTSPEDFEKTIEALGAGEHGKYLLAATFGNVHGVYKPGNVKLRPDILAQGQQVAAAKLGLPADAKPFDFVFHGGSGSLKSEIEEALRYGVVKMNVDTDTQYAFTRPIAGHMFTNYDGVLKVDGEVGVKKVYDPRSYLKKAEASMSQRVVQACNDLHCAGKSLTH
Mtb bLac sens – beta-lactam sensitization of Mtb H37Rv. M. tuberculosis H37Rv growth with meropenem, percent inhibition. inhibition, % at 25 µM. 330,000 tested, 0.27% active; call rule not given here;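 further: growth measured after seven days incubation then overnight dye step; 0% = bacteria only wells and 100% = bacteria with antibiotic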
RecA intein inh – blocks M. tuberculosis RecA intein splicing; P9WHJ3; 290,000 tested, 0.75% active; AID 2221; cell-free RecA intein splicing, fluorescence; inhibition, % (no concentration beside the values); in the data active means inhibition above about 30%;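 further: 0% = vehicle wells and 100% = reference inhibitor control wells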
Mtb UGM inh – inhibitors of M. tuberculosis UDP-galactopyranose mutase; inhibition, % at 10 µM; 320,000 tested, 0.06% active; purified UGM, fluorescence polarization probe displacement; in the data active means inhibition above about 10%, passing the limit was not always enough
Rv3671c protease – inhibitors of M. tuberculosis serine protease Rv3671c; AID 2606; P9WHR9; 320,000 tested, 0.048% active; inhibition, % at 5.96 µM; in the data active means inhibition above about 38%;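 further: extracellular domain of Rv3671c used as enzyme; 0% = enzyme with DMSO and 100% = no enzyme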
* hit, by the source's call; i = inactive; . = not tested or not shown; + = active, no number.

SMILES	GDH-TPI counter	FBA Mtb inh	Mtb bLac sens	RecA intein inh	Mtb UGM inh	Rv3671c protease
N#CCSc1ccc2nc(-c3ccccc3)cn2n1	21.6	134.4*	2.0	-2.1	-1.4	-0.5
C[C@H]1CN([C@@H](C)CO)C(=O)CCCn2cc(nn2)CO[C@@H]1CN(C)C(=O)Nc1ccc2c(c1)OCO2	6.2	-1.8	.	.	.	.
COc1ccc(OC)c(-n2c(N)c(C(=O)NCC3CCCO3)c3nc4ccccc4nc32)c1 (stereo unspecified)	3.4	4.5	.	8.8	.	.
CN(C)c1ccc(C=NNC(=O)c2cccnc2)cc1	51.8*	1.4	.	.	.	.
COc1cccc(-c2c3c([nH]c(=O)c2C#N)CCc2cc(OC)ccc2-3)c1	.	.	4.2	-11.7	0.7	3.9
Cc1ccc(/C=N/Nc2nc(C(C)(C)C)cs2)o1	1.3	-1.2	6.9	2.8	0.2	6.5
COc1cccc(-n2c(C)cc(/C=C3\C(=N)N4N=C(CC(=O)N5CCOCC5)SC4=NC3=O)c2C)c1	31.1*	-1.4	18.1	-9.6	-0.1	-0.9
CC(CCN1CCC(CN2C(=O)C(=O)NC[C@@H]2Cc2ccccc2)CC1)c1ccccc1 (stereo partly specified)	-7.3	-2.3	.	.	.	.
Cc1c(CCC(=O)O)c(=O)n2c([nH]c3ccccc32)c1C#N	9.3	+	3.0	-8.6	-0.1	7.4
COCCCNC(=O)c1cc(-c2cccnc2)nc2ccccc12	10.8	3.8	-1.2	0.5	-0.8	6.5
COc1ccccc1OCc1nnc(SCC(=O)Nc2nnc(C3CC3)s2)n1C	-1.1	174.8*	6.0	-0.8	0.7	3.7
Cc1cc(=O)[nH]c(N/N=C/c2ccccc2C(F)(F)F)n1	4.1	-3.0	-3.1	0.3	0.4	-7.7
C=C(C)Cc1c(C)c(C#N)c2[nH]c3ccccc3n2c1=O	-1.3	+	99.2	-0.9	1.9	-6.7
CCCCOc1ccccc1C(=O)NNC(=S)NC(=O)c1ccccc1[N+](=O)[O-]	31.4*	-4.7	94.3	-5.7	6.2	6.9
COc1ccc(-c2cc(=O)oc3cc(O)ccc23)cc1	14.7	22.6	-3.2	-48.9	-3.9	3.5
CN(C)c1ccc(-c2nnn(CC(=O)NCc3ccc4c(c3)OCO4)n2)cc1	6.0	3.4	5.7	2.4	-1.7	-1.7
CCCOc1ccc(C(=O)CCC(=O)OCC(=O)N2CCN(S(=O)(=O)c3ccc(C)cc3C)CC2)cc1	-6.5	1.2	.	.	.	.
COc1cc(NCCCn2cnc(C(=O)Nc3ccc(C)c(C)c3)n2)cc(OC)c1OC	1.0	0.8	.	.	.	.
COc1ccc(C2Nc3ccccc3C(=O)N2Cc2ccco2)cc1COc1ccc([N+](=O)[O-])cc1 (stereo unspecified)	4.1	-0.4	3.1	2.5	-0.8	-5.0
CC(=O)Nc1cccc(-c2nc3ccc(NC(C)=O)cc3s2)c1	21.2	+	-4.8	-1.7	-1.9	-18.7
CC(NC(=O)/C(C#N)=C/c1ccc(C(=O)O)cc1)c1ccccc1 (stereo unspecified)	38.3*	-3.7	0.1	1.9	-0.3	1.5
O=C(N/N=C/C(Cl)=C/c1ccc([N+](=O)[O-])cc1)C(=O)Nc1cccc(C(=O)O)c1	37.1*	-1.8	4.1	5.1	3.4	-10.3
Cc1cc(C(=O)CCl)c(C)n1CCc1ccccc1	.	.	98.5	40.2*	-0.7	4.6
COC(=O)C(C)Oc1ccc2cc(-c3ccccc3)c(=O)oc2c1 (stereo unspecified)	17.0	+	99.7	-6.2	-1.2	2.3
CCCNC(=O)c1cc(C2CCCN(C(=O)C3CC3)C2)on1 (stereo unspecified)	12.4	-0.8	.	.	.	.
SMILES	GDH-TPI counter	FBA Mtb inh	Mtb bLac sens	RecA intein inh	Mtb UGM inh	Rv3671c protease
COc1c2ccccc2nc2ccccc12	11.1	143.4*	4.4	-184.8	0.4	3.0
C/C(=N\NC(=O)c1ccc([N+](=O)[O-])cc1)c1cc2ccccc2oc1=O	32.1*	-1.0	7.2	86.5*	-1.0	-2.5
COc1cc(/C=N/NC(=O)c2cc[n+]([O-])cc2)cc(OC)c1OC	38.6*	-2.8	-8.3	1.5	1.8	-0.4
CC(C)CCNC(=O)c1c(N)n(Cc2ccc3c(c2)OCO3)c2nc3ccccc3nc12	1.4	2.6	31.8	-3.8	-2.3	-6.9
O=C(COC(=O)c1ccccc1SCC(=O)NC1CCS(=O)(=O)C1)NC1CCS(=O)(=O)C1 (stereo unspecified)	2.5	3.4	-11.4	1.3	2.7	-0.5
COC(=O)c1ccc(Oc2c(C(F)(F)F)oc3c(CN4CCN(C)CC4)c(O)ccc3c2=O)cc1	16.4	-1.1	-18.6	-9.3	-0.1	0.2
CCNC(=O)N1Cc2ccccc2-n2nncc2C1	0.0	1.2	.	.	.	.
CC1(C)CC(=O)C2=C(C1)Nc1ccccc1NC2c1ccccn1 (stereo unspecified)	41.9*	-2.0	0.3	-0.7	0.0	3.9
COc1cc(=O)n(C)c2cc(N(C)C)ccc12	32.9*	156.1*	-0.1	13.1	2.1	2.1
CCc1nc2ccc(C(=O)NCCN3CCOCC3)cn2c1N(C)Cc1ccc(OC)cc1	3.5	0.2	.	.	.	.
COc1ccc(NC(=O)c2sc3nc(-c4cccnc4)ccc3c2N)cc1	39.3*	-1.0	-6.5	-9.2	1.8	5.6
COc1cccc(C(CNC(=O)C(c2ccccc2)c2ccccc2)N(C)C)c1 (stereo unspecified)	-5.9	-1.2	-5.7	1.9	-1.2	-5.1
Cc1c(C)c2c(OCC(=O)Nc3cccnc3)cc3c(c2oc1=O)CCC(C)(C)O3	5.9	7.3	1.6	4.5	-3.0	0.8
COc1ccc(C(CNC(=O)COc2cccc(C(F)(F)F)c2)N2CCCC2)cc1 (stereo unspecified)	-5.6	7.9	3.2	.	-0.3	-4.6
O=C(N/N=C/C=C\c1cccc([N+](=O)[O-])c1)c1ccccn1	34.3*	-6.0	49.0	1.6	0.8	-10.4
COCC(=O)OC1CCn2c1nc1c2C(=O)C(C)=C(NC(C)=O)C1=O (stereo unspecified)	-0.5	-0.5	.	.	.	.
COc1cc(C2/C(=C(\O)c3ccc4c(c3)OCCO4)C(=O)C(=O)N2Cc2ccco2)cc(OC)c1OC (stereo unspecified)	32.0*	0.0	-7.1	-1.5	-2.7	.
O=C(C1CCCO1)N1CCN(S(=O)(=O)c2cc(C(F)(F)F)ccc2Cl)CC1 (stereo unspecified)	4.2	1.5	.	.	.	.
COc1ccc2c(c1)[nH]c1c(=O)n(CCCN3CCOCC3)cnc12	-1.2	3.5	-4.5	-1.9	-1.1	-2.7
